PubChem BioAssay (NCATS)
Results filed as inconclusive are left out. Where a call stands in place of a potency, no number is given. Activity calls are given as the source filed them. Calls come from the whole dose curve; as a rule, active = well fitted inhibition curve with a large enough effect; inconclusive = small, poorly fitted or top-dose-only effect; inactive = flat fitted curve, though single readings scatter.

Assay: P-glycoprotein substrates identified in KB-8-5-11 adenocarcinoma cell line, qHTS therapeutic library screen (AID 1346987); note: nearly all actives have a fitted effect of over 65% in size
Details: KB-8-5-11 (P-gp overexpressing) viability, CellTiter-Glo, 72 h; series mostly up to 44.5 µM
Outline: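 In this qHTS, P-gp-rich KB-8-5-11 cells received library compounds across a concentration range. Viability was quantified by luminescence after 72 h at 37 degree C.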

Row | SMILES | Potency
1 | OC[C@@]1(O)CO[C@H](OC[C@H]2O[C@@H](OCCc3ccccc3)[C@H](O)[C@@H](O)[C@@H]2O)[C@@H]1O | inactive
2 | Cc1c(NC(=O)N2CCOCC2)ccc2c1c1ccccc1n2C(C)C | inactive
3 | COc1c2c(c(C)c3c1C(=O)OC3)OC1(C)CC(O)C34OC(O)(CCC3(C)C1C2)OC4(C)C (stereo unspecified) | inactive
4 | COc1cc(O)cc(C)c1C(=O)OC1C(CO)OC(n2ccc(=O)[nH]c2=O)C1OC(C)=O (stereo unspecified) | inactive
5 | CC(=O)/C=C/C1(O)C(C)=CC(=O)CC1(C)C (stereo unspecified) | inactive
6 | COC1OC(O)C2(CCC3(O2)C(C)CC2OC(=O)C4(C)CCCC3(C)C24)C1O (stereo unspecified) | inactive
7 | C=CC(C)(CCC=C(C)C)O[C@@H]1O[C@H](CO)[C@@H](O)[C@H](O)[C@H]1O (stereo partly specified) | inactive
8 | CC1(C)CC[C@]2(C(=O)O[C@@H]3O[C@H](CO)[C@@H](O)[C@H](O)[C@H]3O)CC[C@]3(C)C(=CCC4[C@@]5(C)C[C@@H](O)[C@H](O)[C@@](C)(CO)C5[C@H](O)C[C@]43C)C2C1 (stereo partly specified) | inactive
9 | COc1cc(/C=C/C(=O)O[C@H]2[C@H](O)[C@@H](CO)O[C@@]2(CO)O[C@H]2O[C@H](CO)[C@@H](O)[C@H](O)[C@H]2O)cc(OC)c1O | inactive
10 | CN(C)C(=O)C(O)C(Cc1ccccc1)NC(=O)c1cc2cc(Cl)ccc2[nH]1 (stereo unspecified) | inactive
11 | C/C(CO)=C1/CCC23COC(C2)C(O)(C(=O)O)CCC13 (stereo unspecified) | inactive
